Assay outcomes deposited in PubChem by several laboratories.
Only some compounds are listed: those with a hit (about 2.9% of all), similar ones and a draw of the others.
ERb SRC1 inh: inhibitors of ERβ-SRC1 coactivator interaction, primary screen, biochemical, TR-FRET, ERβ LBD, SRC-1 peptide; TR-FRET ER-beta LBD / SRC1-Cy5 peptide binding; receptor agonist-loaded with 1 µM estradiol; inhibition, % at 25.6 µM; 86,000 compounds, 1.3% hits; AID 633, 2007;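 active means compounds whose percent inhibition of the receptor-coactivator binding signal exceeds about 50% in the single-dose screen, limit read from the data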
Target sequence (Q92731 whole entry, looked up, the tested form may be a part): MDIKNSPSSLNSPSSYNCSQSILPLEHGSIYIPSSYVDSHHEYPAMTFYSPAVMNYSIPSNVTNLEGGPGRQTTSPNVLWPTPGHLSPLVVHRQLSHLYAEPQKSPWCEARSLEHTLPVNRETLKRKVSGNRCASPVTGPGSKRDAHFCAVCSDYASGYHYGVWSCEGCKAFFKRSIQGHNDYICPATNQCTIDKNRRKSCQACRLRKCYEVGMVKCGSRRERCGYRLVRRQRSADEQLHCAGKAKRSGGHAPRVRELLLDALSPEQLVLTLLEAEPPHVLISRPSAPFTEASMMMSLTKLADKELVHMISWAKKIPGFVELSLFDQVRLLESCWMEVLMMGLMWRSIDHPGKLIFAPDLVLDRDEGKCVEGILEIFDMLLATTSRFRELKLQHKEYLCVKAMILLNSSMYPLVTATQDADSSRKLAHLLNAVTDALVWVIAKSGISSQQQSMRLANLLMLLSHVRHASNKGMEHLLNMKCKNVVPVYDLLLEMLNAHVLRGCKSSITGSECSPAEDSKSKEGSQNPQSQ
Smad3 inh: Smad3/FoxH1 peptide binding inhibitors, primary screen, biochemical, TR-FRET; TR-FRET Smad3/Dy647-FoxH1 peptide binding, europium anti-His; inhibition, % at 25 µM; Mothers against decapentaplegic homolog 3 (Homo sapiens), P84022; 88,000 compounds, 0.29% hits;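 active means compounds that reduce the energy-transfer binding signal between the protein and its labelled peptide by more than half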
HePTP inh: inhibitors of human HePTP phosphatase, primary screen, biochemical, absorbance, leukemia target | AID 521, 2006 | Tyrosine-protein phosphatase non-receptor type 7 (Homo sapiens), P35236 | recombinant HePTP phosphatase activity, OD absorbance | inhibition, % at 20 µM | 110,000 compounds, 0.64% hits; in the data active means inhibition above about 50%
ERa SRC1 pot: enhancers of ERα–SRC-1 coactivator binding, primary screen, biochemical, TR-FRET, ERα LBD, low estradiol. TR-FRET ERalpha-LBD/SRC-Cy5 coactivator binding, 2 h; 100 = basal binding, no effect. Estrogen receptor (Homo sapiens), P03372. coactivator binding (% of control), % at 25.6 µM. 86,000 compounds, 1.3% hits. AID 639, 2007; in the data active means activity above about 200%;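 further: binding measured in presence of low estradiol as agonist stimulus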
ERa coact inh: ERα–SRC-1 coactivator interaction inhibitors, primary screen, biochemical, TR-FRET, ERα LBD, estradiol-bound. Estrogen receptor (Homo sapiens), P03372. TR-FRET ER-alpha LBD / SRC-1 peptide. inhibition, % at 25.6 µM. 86,000 compounds, 1.7% hits; in the data active means inhibition above about 50%
Calb biofilm kill: clotrimazole potentiators killing Candida biofilms, primary screen, with clotrimazole, Alamar Blue | C. albicans biofilm + clotrimazole | inhibition, % at 6 µM | 85,000 compounds, 0.14% hits;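 active means inhibition above 20%; inactive means inhibition below 20%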;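 further: preformed 24 hr biofilms exposed to compound for 48 hr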
Large screens that a line does not name were inactive; [ ] = another dose, or the depositor's remark.

O=C(Nc1cc(NC(=O)c2ccccc2)cc(C(=O)Nc2nccs2)c1)c1ccccc1	none (no result: ERb SRC1 inh, Smad3 inh, ERa SRC1 pot, ERa coact inh, Calb biofilm kill)
Cc1nn(CC(=O)Nc2ccc3c(c2)nc(CN2CCCC2)n3C)c(=O)c2ccccc12	ERa coact inh 70[fluorescence artefact?]
CCN(CC)c1ccc(-c2nn3c(-c4n[nH]c5c4CCC5)nnc3s2)cc1	none
CN1C(=O)/C(=C/c2ccc(-c3ccc(C(=O)O)cc3)o2)SC1=S	none (no result: ERb SRC1 inh, Smad3 inh, ERa SRC1 pot, ERa coact inh, Calb biofilm kill)
Cc1cccc(N2C(=O)Cn3c2nc2c3c(=O)n(C)c(=O)n2C)c1	none (no result: ERb SRC1 inh, Smad3 inh, ERa SRC1 pot, ERa coact inh, Calb biofilm kill)
Cc1cc(OCC(=O)NCCN2CCOCC2)cc(C)c1Br	none
O=C(O)c1ccc(Cl)c(-c2ccc(/C=N\Nc3ccc([N+](=O)[O-])cn3)o2)c1	HePTP inh 54 (no result: ERb SRC1 inh, Smad3 inh, ERa SRC1 pot, ERa coact inh, Calb biofilm kill)
CCC(=O)Oc1ccc(/C(CC)=C(\CC)c2ccc(OC(=O)CC)cc2)cc1	ERa SRC1 pot 376
COC(=O)c1ccc(NC(=O)Cn2nc(C)c3ccccc3c2=O)cc1	HePTP inh 69 (no result: ERb SRC1 inh, Smad3 inh, ERa SRC1 pot, ERa coact inh, Calb biofilm kill)
C=CCNCCCCOc1ccc(Br)cc1	none (no result: ERb SRC1 inh, Smad3 inh, ERa SRC1 pot, ERa coact inh, Calb biofilm kill)
CCC(=O)Nc1nonc1-c1nc2ccccc2n1Cc1ccc(Cl)c(Cl)c1	ERb SRC1 inh 51[fluorescence artefact?], ERa coact inh 58[fluorescence artefact?]
CC(=O)N1N=C(C)CC1(O)c1cccnc1 (stereo not drawn)	none (no result: ERb SRC1 inh, Smad3 inh, ERa SRC1 pot, ERa coact inh, Calb biofilm kill)
CCSc1nc2c(cnn2-c2ccc(C)c(C)c2)c(=O)[nH]1	ERb SRC1 inh 65[fluorescence artefact?], ERa SRC1 pot 239[fluorescence artefact?], ERa coact inh 70[fluorescence artefact?]
Nc1n[nH]c(N)c1N=Nc1ccc(F)cc1	none (no result: ERb SRC1 inh, Smad3 inh, ERa SRC1 pot, ERa coact inh, Calb biofilm kill)
N#Cc1c(NC(=O)CSc2ncccn2)oc(-c2ccccc2)c1-c1ccccc1	ERa coact inh 60 (no result: HePTP inh)
O=C(/C=C/c1ccc(-c2cc(Cl)ccc2Cl)o1)c1ccco1	HePTP inh 60 (no result: ERb SRC1 inh, Smad3 inh, ERa SRC1 pot, ERa coact inh, Calb biofilm kill)
O=C(NC(CS)C(=O)O)c1cncc(O)c1 (stereo not drawn)	none (no result: ERb SRC1 inh, Smad3 inh, ERa SRC1 pot, ERa coact inh, Calb biofilm kill)
CCOc1ccc(NC(=O)CCCc2cc(-c3ccc(OCC)cc3)on2)cc1	ERa SRC1 pot 204 (no result: HePTP inh)
COc1cccc(N2C(=O)C(=O)/C(=C(\O)c3ccccc3)C2c2ccc(F)cc2)c1 (stereo not drawn)	none (no result: ERb SRC1 inh, Smad3 inh, ERa SRC1 pot, ERa coact inh, Calb biofilm kill)
Cc1nn(CC(=O)Nc2ccc(C(=O)N3CCCC3)cc2)c(=O)c2ccccc12	none
Nc1ccc(NC(=O)c2cccs2)c(Cl)c1	ERa SRC1 pot 237[fluorescence artefact?]
O=C(Nc1ccc(N2CCN(C(=O)c3ccccc3)CC2)cc1)c1ccc(Br)o1	none
CCCS(=O)(=O)N1CCC(C(=O)NCCN2CCCC2)CC1	ERb SRC1 inh 81[fluorescence artefact?]
O=C1CC(c2ccco2)=Nc2ccccc2N1	none
O=C(O)c1cc(-c2ccccc2)on1	none (no result: HePTP inh)
Cc1ccc(-n2ncc3c(=O)[nH]c(SCC(=O)N4CCC(C)CC4)nc32)cc1C	ERa SRC1 pot 346[fluorescence artefact?]
Cc1cc(C)cc(OCC(=O)NCCN2CCOCC2)c1	ERb SRC1 inh 85[fluorescence artefact?]
CCOc1ncccc1C(=O)OCc1cc(=O)n2c(n1)sc1ccccc12	ERb SRC1 inh 56[fluorescence artefact?], ERa coact inh 84[fluorescence artefact?]
Cc1nnc(SCC(=O)NCc2ccco2)[nH]c1=O	none
COc1cc(NC(=O)c2ccccc2)c(OC)cc1NC(C)=O	none
Cc1cc(=O)[nH]c(SCC(=O)NCc2ccco2)n1	ERb SRC1 inh 66
O=C(NCCOc1ccccc1F)c1ccc(Cl)cc1Cl	none (no result: ERb SRC1 inh, Smad3 inh, ERa SRC1 pot, ERa coact inh, Calb biofilm kill)
Cc1cc2nc(-c3cccnc3SCC(=O)NCc3ccco3)[nH]c2cc1C	ERb SRC1 inh 60, ERa coact inh 69[fluorescence artefact?]
O=C(COC(=O)C1CCCN1C(=O)Oc1ccccc1)c1ccccc1 (stereo not drawn)	none (no result: ERb SRC1 inh, Smad3 inh, ERa SRC1 pot, ERa coact inh, Calb biofilm kill)
O=C(CSc1ncccc1-c1nc2ccccc2[nH]1)NCc1ccco1	none
CCOC(=O)C1=C(C)N=c2s/c(=C\c3ccc(-c4cccc(C(=O)O)c4)o3)c(=O)n2C1c1ccc(OC)c(OC)c1 (stereo not drawn)	none (no result: ERb SRC1 inh, Smad3 inh, ERa SRC1 pot, ERa coact inh, Calb biofilm kill)
Nc1ccc(Cl)c(NC(=O)c2cccs2)c1	none
CC(C)c1ccc(/C=N/NC(=O)c2cc(-c3ccc(Cl)cc3)n[nH]2)cc1	none (no result: ERb SRC1 inh, Smad3 inh, ERa SRC1 pot, ERa coact inh, Calb biofilm kill)
COc1cc(NCCC(=O)O)c2ncccc2c1	none (no result: ERb SRC1 inh, HePTP inh, ERa SRC1 pot, ERa coact inh, Calb biofilm kill)
Cc1cc(OCC(=O)Nc2ccc(I)cc2Cl)cc(C)c1Cl	none (no result: ERb SRC1 inh, Smad3 inh, ERa SRC1 pot, ERa coact inh, Calb biofilm kill)
O=C1c2ccccc2-c2onc3ccc(NCCCn4ccnc4)c1c23	HePTP inh inconclusive, ERa coact inh 70[fluorescence artefact?]
O=C(Nc1nccs1)c1ccc2nccnc2c1	ERb SRC1 inh 60
CCOc1cccc(=O)c2c(C)n(C)c(C)c12	none
